Compound activity (PubChem)
SKKanGAS inh: blocks kanamycin growth of S. pyogenes SKKanGAS strain; BacTiter-Glo, 6 h; AID 1662; 1.3% of 300,000 active; inhibition, % at 7.5 µM;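 active = mean replicate score, as percent of positive control median, at least 50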;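 also: strain carries kanamycin resistance gene driven by streptokinase promoter and grows in 40 µg/ml kanamycin; loss of luminescence reflects streptokinase promoter inhibition or plain growth inhibition; 0% = median of DMSO wells and 100% = positive control at its reference dose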
TIM10 inh: TIM10 yeast growth inhibition | 1.4% of 330,000 active | AID 463195 | inhibition, % at 10 µM | S. cerevisiae TIM10 strain growth, BacTiter-Glo luminescence, 24 h;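 active = inhibition of 40% or more at the single tested concentration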;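 also: wild-type TIM10 isogenic control strain grown at permissive 25 °C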
tim10-1 inh: growth inhibitors of tim10-1 mutant yeast; S. cerevisiae tim10-1 ts strain growth, BacTiter-Glo, 24 h; inhibition, % at 20 µM; 2.2% of 330,000 active;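 active = inhibition of at least 40%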;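 also: mutant grown at 25 °C; 0% = DMSO wells with yeast and 100% = wells holding no yeast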
tim23-1 inh: growth inhibitors of tim23-1 mutant yeast | S. cerevisiae tim23-1 growth, BacTiter-Glo luminescence, 24 h | inhibition, % at 20 µM | 1.3% of 330,000 active;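 active = growth inhibition of the mutant yeast at or above 50%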;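 also: temperature-sensitive mutant grown at 25 °C; plate controls were DMSO-treated mutant yeast for no effect and medium wells lacking yeast for full effect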
PfHsp90 set2: growth inhibition of yeast expressing Plasmodium Hsp90; S. cerevisiae expressing PfHsp90, BacTiter-Glo ATP, 48 h; yeast lacking PDR1 and PDR3 efflux regulators; inhibition, % at 9.4 µM; 0.32% of 310,000 active; AID 504621;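 active = every replicate shows inhibition above about 80%, whatever the replicate mean, limit read from the data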;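 also: 0% = DMSO neutral controls and 100% = 20 µM radicicol positive controls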
NALP3 yeast inh: NALP3 inhibition in yeast; Yeast reconstituted NLRP3/ASC/caspase-1, beta-gal luminescence, 24 h; inhibition, % at 10 µM; 0.39% of 330,000 active; AID 2825;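 active = inhibition of 50% or more; inactive = inhibition below 50%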;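 also: plate controls were induced DMSO wells for no effect and uninduced yeast grown without galactose for full effect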
tim10-1 confirm: confirmation of tim10-1 mutant yeast growth inhibitors. shares compounds with tim10-1 inh. 56% of 7,400 active. S. cerevisiae tim10-1 ts strain growth, BacTiter-Glo, 24 h. inhibition, % at 20 µM;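 active = inhibition of yeast growth at or above a set limit in either of two repeat tests at 20 µM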;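 also: tim10-1 mutant grown at permissive 25 °C to find synthetic lethal compounds; 0% = DMSO yeast wells and 100% = medium wells without yeast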
Active calls of the source: *; nt = not tested or not shown. This is a sample that favours compounds with a hit; in the whole collection about 4.6% have one here.

SMILES	SKKanGAS inh	TIM10 inh	tim10-1 inh	tim23-1 inh	PfHsp90 set2	NALP3 yeast inh	tim10-1 confirm
CN(C)S(=O)(=O)Oc1ccsc1C(=O)Nc1cccc(Cl)c1	-4	22	31	26	-1	24	nt
CCOc1ccc2oc(C(=O)O)c(C)c2c1	-5	-13	-3	-4	32	17	nt
Cn1cccc1/C=C(/C#N)C(N)=S	-10	-4	4	5	18	2	nt
COc1cccc(Oc2nnnn2-c2ccccc2)c1	-8	22	42*	34	10	-56	33*
Cc1noc(C)c1CC(=O)N1CCCC(C(=O)c2ccc(C(C)(C)C)cc2)C1 (configuration not stated)	2	30	41*	16	16	13	22
COCCn1c(=S)[nH]c2cc(C(=O)N3CC(C)CC(C)C3)ccc2c1=O (configuration not stated)	4	-33	41*	-8	-28	4	-62
S=c1[nH]nc(-c2ccccn2)n1/N=C/c1cccc2ccccc12	0	32	41*	39	7	15	11
N#CCC(=O)Nc1ccc(C(=O)NNC(=S)NC2CCCCC2)cc1	nt	8	9	9	nt	17	nt
COc1ccc(OC)c(NC(=O)CSc2nc3n[nH]c(C)c3c(=N)n2-c2cccc(Cl)c2C)c1	22	15	43*	34	0	3	6
CC(C)(C)C(=O)NCCN1C(=O)S/C(=C\c2ccc([N+](=O)[O-])cc2)C1=O	-6	35	57*	45	3	17	44*
Fc1ccc(-c2nnc(CN3CCN(c4ncc(C(F)(F)F)cc4Cl)CC3)o2)cc1	5	7	49*	31	nt	10	24
COc1ccc(NS(=O)(=O)c2cccc(C(=O)NNC(=O)c3ccc(=O)[nH]c3)c2)cc1	nt	4	-12	-7	-22	5	nt
CC1=Nc2cc(C(=O)NCc3ccco3)ccc2Sc2ccc(C)cc21	7	14	44*	34	-5	13	30
COc1ccccc1N1CCN(Cc2cc(=O)c(OCC(=O)NC3CCCC3)co2)CC1	-3	5	3	-9	nt	-4	nt
COc1ccc(/C=C2/NC(=O)N(CC(=O)Nc3cccc(C)c3)C2=O)cc1O	4	-4	6	-10	-35	9	nt
OC(CNCCc1ccc(C(F)(F)F)cc1)COc1ccc2ccccc2c1 (configuration not stated)	-10	7	48*	-94	13	27	-7
COc1ccc(C2C(C#N)=C(N)N(c3sc4c(c3C#N)CCCC4)C3=C2C(=O)CC(C)(C)C3)cc1 (configuration not stated)	9	19	15	27	nt	14	nt
CCOc1ccc(-c2c(C#N)c(N)nc3sc(C(=O)c4ccccc4)c(N)c23)cc1	4	-7	-4	-12	-15	18	nt
O=S(=O)(c1cccc(COc2c(Cl)cccc2Cl)c1)N1CCOCC1	-1	0	40*	30	nt	17	15
CC1(C)CC(NC(=O)CCc2nnc(CCCCc3ccccc3)o2)CCO1 (configuration not stated)	-4	6	13	-1	16	-9	nt
CC(C)CNC(=S)Nc1ccc(Oc2ccccc2)cc1	1	36	43*	45	-2	29	24
CC[N+](CC)(CC#Cc1ccccc1)CC(=O)c1ccc(Cl)cc1	-6	-5	51*	22	-5	-4	45*
CCN(CC)C(c1ccc(C)cc1)c1nnnn1C1CCCCC1 (configuration not stated)	7	36	44*	47	nt	26	29
COc1cc2c(c3oc(-c4ccccc4)cc(=O)c13)C=CC(C)(C)O2	3	17	47*	47	-6	3	-1
Cc1ccccc1CNC(=O)c1ccc(Cl)c([N+](=O)[O-])c1	1	-1	43*	45	7	39	22
SMILES	SKKanGAS inh	TIM10 inh	tim10-1 inh	tim23-1 inh	PfHsp90 set2	NALP3 yeast inh	tim10-1 confirm
O=C(CSc1nnc(SCc2ccccc2)s1)NNC(=S)Nc1ccccc1	2	38	46*	33	-4	14	28
Cc1cc(C)n(C(C)Sc2ccccc2)n1 (configuration not stated)	-5	-4	1	6	10	4	nt
O=C(CSc1nncs1)NCCCc1ccccc1	3	-2	9	1	-41	16	nt
COC1=CC(=O)C(O)=C(CCCCCCC/C=C/CCCCCCCC2=C(O)C(=O)C=C(OC)C2=O)C1=O	24	-2	43*	43	15	20	38*
Cc1ccccc1N1CCN(S(=O)(=O)c2nnc(NC(=O)c3ccco3)s2)CC1	51*	31	46*	35	31	10	9
COc1cc(/C=C/c2ccc3cccc([N+](=O)[O-])c3n2)ccc1OCC#N	-7	11	15	-7	8	12	nt
Cc1ccc(NC(=S)NCc2ccc(F)cc2)cc1	-13	1	8	33	-17	35	nt
O=c1c2ccccc2c(C=Nc2ccccc2O)c(O)n1-c1nccs1	-6	-7	6	-2	2	6	nt
O=C(NCCc1ccccc1)c1c(O)c2ccccc2[nH]c1=O	1	3	-43	31	-6	23	nt
O=Cc1ccccc1Oc1nc(N2CCOCC2)nc(N2CCOCC2)n1	-1	33	45*	47	6	3	41*
CN1CCCN(C(c2ccccc2)c2ccc(Cl)cc2)CC1 (configuration not stated)	4	24	50*	27	7	43	34*
CC1CCc2[nH]c3ccc(C(=O)O)cc3c2C1 (configuration not stated)	11	2	8	5	22	15	nt
Clc1ccc(-c2nc3cnccn3c2Nc2ccc3c(c2)OCO3)cc1	4	26	45*	49	-18	2	35*
COc1cc(/C=C/C(=O)OCC(=O)c2c(N)n(C)c(=O)n(C)c2=O)ccc1OC(F)F	19	11	9	2	-19	-17	nt
CSc1ccc(-c2nc3cnccn3c2Nc2ccc3c(c2)OCO3)cc1	-39	27	46*	34	nt	22	43*
O=C(NCc1cccs1)C1CC(=O)N(Cc2ccccc2)C1 (configuration not stated)	nt	-2	1	5	-11	-1	nt
COc1cccc2cc(C(=O)CS(=O)(=O)c3ccc(C)cc3)c(=O)oc12	-6	-4	33	37	-16	9	nt
Cc1ccc(CC(=O)Nc2nc3ccccc3s2)cc1	5	18	44*	29	-46	23	26
